Jurkat NFkB inh – inhibitors of the PMA/ionomycin-induced NF-kB reporter in Jurkat cells. PMA/ionomycin-induced NF-kB luciferase reporter, luminescence. inhibition, % at 4 µM. 0.53% of 330,000 active; in the data active = inhibition above about 50%
Gli-Sufu block – antagonists of Gli-Sufu signaling | Sufu-KO-LIGHT fibroblasts, Gli luciferase reporter luminescence | inhibition, % at 5 µM | 0.74% of 340,000 active;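 active = inhibition above about 55%, limit read from the data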;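 also: 0% = DMSO-treated cells and 100% = wells with medium but no cells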
697 NFkB inh – lowers PMA/ionomycin-induced NF-kB signal in 697 B cells | 697 B-cell NF-kB luciferase reporter, 16 h | inhibition, % at 4 µM | 0.33% of 330,000 active; in the data active = inhibition above about 35%
Shn3 inh set2 – reduces Shn3 3'UTR luciferase signal in osteoblasts; inhibition, % at 12.5 µM; Clone20 osteoblast Shn3 3'UTR firefly luciferase, 24 h; 0.52% of 360,000 active; AID 588674;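 active = mean inhibition of at least 75% with every replicate also reaching 75%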;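 also: 0% = median of neutral control wells and 100% = pilot-screen positive control compound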
Mdm2 MdmX PPI – inhibitors of human Mdm2/MdmX interaction; O15151+Q00987; SaOS-2 split-luciferase Mdm2/MdmX complementation, luminescence; inhibition, % at 8 µM; 3% of 330,000 active;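 active = inhibition of at least 50% at 8 µM in the primary screen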
Mdm2-MdmX conf – human Mdm2/MdmX binding inhibition, confirmed; shares compounds with Mdm2 MdmX PPI; luminescent assay; inhibition, % at 8 µM; 55% of 10,000 active; in the data active = inhibition above about 40%
Full FLuc ctr – full-length luciferase inhibition in Mdm2/MdmX counter-screen | shares compounds with Mdm2 MdmX PPI | SaOS-2 full-length luciferase counterscreen, luminescence | inhibition, % at 8 µM | 77% of 6,200 active | AID 504607;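 active = mean inhibition at 8 µM reaching about 37%, which flags the compound as non-specific, limit read from the data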;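 also: p53-null SaOS-2 cells with luciferase driven by a doxycycline-inducible promoter; compound on cells about two nights before reading with doxycycline added after day one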
Starred values were filed as active, the others as inactive. Shown are actives, neighbours in structure and some others; about 3.8% of the full set was active somewhere.

`C[C@@H]1CC=C[C@H]2[C@H]1C(=O)N(Cc1ccccc1)[C@H]2c1ccc2ccccc2c1Br` gave Jurkat NFkB inh 29, Gli-Sufu block 8, 697 NFkB inh -165, Shn3 inh set2 9, Mdm2 MdmX PPI 84* and Mdm2-MdmX conf 27.
COc1ccccc1CNC(=O)COC(=O)c1ccc(C)c(S(=O)(=O)N2CCOCC2)c1 was read as Jurkat NFkB inh 6, Gli-Sufu block -5, 697 NFkB inh 6, Shn3 inh set2 -10 and Mdm2 MdmX PPI 5.
For Cn1ncc(Cl)c1C(=O)N/N=C/c1cc2c(cc1[N+](=O)[O-])OCO2 the results were Jurkat NFkB inh -8, Gli-Sufu block -18, 697 NFkB inh 11, Shn3 inh set2 10 and Mdm2 MdmX PPI -11.
`O=C(NNC(=O)C12CC3CC(CC(O)(C3)C1)C2)c1ccccc1O` gave Jurkat NFkB inh -7, Gli-Sufu block -12, 697 NFkB inh -3, Shn3 inh set2 6 and Mdm2 MdmX PPI 7.
`COc1ccccc1N1CCN(CCCNC(=O)C2CCCN(c3ncnc4c3nc3n4CCCCC3)C2)CC1` (centres undefined) gave Jurkat NFkB inh 5, Gli-Sufu block 35, 697 NFkB inh -10, Shn3 inh set2 30, Mdm2 MdmX PPI 50* and Mdm2-MdmX conf 10.
For CC1(C)Cc2ccccc2C(c2cc3ccccc3oc2=O)=N1 the results were Jurkat NFkB inh 6, Gli-Sufu block 4, 697 NFkB inh 23, Shn3 inh set2 0, Mdm2 MdmX PPI 62* and Mdm2-MdmX conf 26.
For O=C(NC1CCCCC1)C(c1ccc(F)cc1)N(Cc1ccccc1)C(=O)CN1C(=O)c2ccccc2S1(=O)=O (centres undefined) the results were Jurkat NFkB inh -8, Gli-Sufu block 14, 697 NFkB inh 5, Shn3 inh set2 1, Mdm2 MdmX PPI 61*, Mdm2-MdmX conf 66* and Full FLuc ctr 94*.
For CCc1nc(CN(C)C(=O)C2CCC(=O)N(CCc3cccc(F)c3)C2)no1 (centres undefined) the results were Jurkat NFkB inh 10, Gli-Sufu block -3, 697 NFkB inh 15, Shn3 inh set2 -33 and Mdm2 MdmX PPI 16.
For Cc1cc(=O)oc2cc(OCCCC[n+]3ccccc3)ccc12 the results were Jurkat NFkB inh -13, Gli-Sufu block -9, 697 NFkB inh -3, Shn3 inh set2 -47 and Mdm2 MdmX PPI 1.
`O=c1c2ccccc2nc(CSc2nnnn2-c2ccccc2)n1-c1ccccc1Cl` gave Jurkat NFkB inh 5, Gli-Sufu block -3, 697 NFkB inh 16, Shn3 inh set2 -3, Mdm2 MdmX PPI 68*, Mdm2-MdmX conf 43* and Full FLuc ctr 64*.
`Cc1cccc(N2CCN(C(=O)c3cc4c(=O)n(C)c5ccccc5c4n3C)CC2C)c1` (centres undefined) gave Jurkat NFkB inh -14, Gli-Sufu block 9, 697 NFkB inh -17, Shn3 inh set2 0, Mdm2 MdmX PPI 52* and Mdm2-MdmX conf 17.
Screening CN(C(=O)c1ccc(NC(=O)Cc2cccc(NC(=O)C3CCN(C(=O)C4CCCC4)CC3)c2)cc1)C1CC1 returned Gli-Sufu block -1 and Shn3 inh set2 -12.
For CC(=O)c1c(C)[nH]c(C(=O)Nc2cccc(S(=O)(=O)N(C)C)c2)c1C the results were Jurkat NFkB inh -20, Gli-Sufu block 5, 697 NFkB inh 20, Shn3 inh set2 -13 and Mdm2 MdmX PPI 38.
`COc1ccccc1NC(=O)Cn1c2ccccc2c2nc3n(c(=O)c21)CCS3` gave Jurkat NFkB inh 1, Gli-Sufu block 1, 697 NFkB inh 2, Shn3 inh set2 15 and Mdm2 MdmX PPI 38.
Screening Nc1c(S(=O)(=O)c2cccc(Cl)c2)c2nc3ccccc3nc2n1/N=C/c1ccc(O)c(O)c1 returned Jurkat NFkB inh 3, 697 NFkB inh -8, Mdm2 MdmX PPI 84* and Mdm2-MdmX conf 35.
